Screens (PubChem)
D1 potentiator: enhances dopamine response at the human D1 receptor. P21728. HEK293 TREx D1 cells, calcium flux, dopamine EC20 potentiation. potentiation, % at 10 µM. 360,000 compounds, 0.036% hits; in the data active = potentiation above about 30%
Target sequence (P21728 whole entry, looked up): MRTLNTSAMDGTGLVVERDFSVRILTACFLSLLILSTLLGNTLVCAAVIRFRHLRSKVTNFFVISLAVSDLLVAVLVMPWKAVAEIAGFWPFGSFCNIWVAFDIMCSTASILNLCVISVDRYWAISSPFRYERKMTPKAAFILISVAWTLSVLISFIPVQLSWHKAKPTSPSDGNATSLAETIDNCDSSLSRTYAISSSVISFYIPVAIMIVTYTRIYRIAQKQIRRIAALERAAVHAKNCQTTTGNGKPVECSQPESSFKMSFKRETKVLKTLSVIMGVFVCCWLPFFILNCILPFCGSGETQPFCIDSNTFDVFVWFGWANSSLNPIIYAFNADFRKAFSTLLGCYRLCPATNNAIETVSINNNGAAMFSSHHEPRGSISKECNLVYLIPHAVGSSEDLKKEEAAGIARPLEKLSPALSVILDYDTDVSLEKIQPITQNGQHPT
D1 antag: blocks dopamine activation of the human D1 receptor; HEK293 TREx D1 cells, calcium flux, dopamine EC80; stronger effect = lower value; 360,000 compounds, 3.2% hits; AID 504652; P21728; activity change, negative = inhibition, % at 10 µM; in the data active = activity change below about -30%
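After overnight tetracycline induction at 30 C, force-coupled D1 HEK293 cells took up a no-wash calcium dye at room temperature. Compounds were added and monitored 180 s, and the response to EC80 dopamine was then recorded.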
D1 agonist: activates the human D1 dopamine receptor; P21728; HEK293 T-REx D1 cells, calcium flux, agonist mode; activation, % at 2 µM; 360,000 compounds, 1% hits
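Tetracycline-induced HEK293 TREx D1 cells, force-coupled to calcium signalling, were dye-loaded with a no-wash calcium kit. Compound was pin-added after a 10 s baseline. Fluorescence was read kinetically at 1 cycle/s for 180 s, with calcium rises flagged as agonism.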
TRHR PAM: TRH receptor (human) allosteric enhancement | enhancement, % at 2 µM | 360,000 compounds, 0.66% hits | TRHR cells, fluo-8 calcium fluorescence, EC20 TRH enhancement; in the data active = enhancement above about 30%
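TRHR-expressing cells loaded with fluo-8 calcium dye were read kinetically (ex 480/em 530) during compound addition, then stimulated with an EC20 of TRH (10 nM final). Enhancement of the Gq-mediated intracellular calcium response was scored.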
TRHR ag: activates the human TRH receptor. AID 493084. P34981. 360,000 compounds, 0.18% hits. TRHR cells, calcium flux fluo-8, FDSS agonist mode. activation, % at 2 µM
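In this calcium-flux screen, cells bearing human TRHR are dye-loaded with fluo-8, baselined for 10 cycles, then exposed to library compounds; positive kinetic calcium responses during the agonist phase mark hits, with TRH as control.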
Hits are given with their value; i = inactive; nt = not tested or not shown; ! = a repeat was not active. A selection: hits, their analogues and other compounds. The true share with any hit is near 4.7%. Cut-off read from the data, not from the text of the source, unless noted: active = activation above about 30%; inactive = the rest.

SMILES	D1 potentiator	D1 antag	D1 agonist	TRHR PAM	TRHR ag
NC(=O)/C(N=Nc1ccccc1)=N/Nc1ccccc1	i	-54.5	i	i	i
Nc1c(C(=O)Nc2ccccc2Br)sc2nc(-c3cccs3)ccc12	i	i	i	i	i
NC(=O)CC(NC(=O)c1ccccc1)c1ccc(NCC2CC2)c([N+](=O)[O-])c1 (configuration not stated)	i	-44.5	i	i	i
Cc1ccc(C(=O)NCC(c2ccc3c(c2)OCO3)N2CCOCC2)cc1 (configuration not stated)	i	i	i	i	i
C=CCn1c(SCC(=O)N(CC)CC)nc(O)cc1=O	i	i	i	i	i
COc1nc(C)ccc1-c1noc(-c2cccs2)n1	i	-34.6	i	i	i
Cc1nc(SCC(=O)c2ccc(F)cc2)c([N+](=O)[O-])[nH]1	i	i	i	i	i
O=C(CSCc1ccccc1)N=Nc1c(O)[nH]c2ccccc12	i	i	i	i	i
CCOc1cc(/C=N/Nc2nncc(-c3ccccc3)n2)ccc1O	i	i	i	i	i
CC(=O)c1cc(CN2CCCCC2)cc(OC(C)C)c1	i	-44.6	i	i	i
CC(C)CC1(C)N=C(c2ccccc2)C(=S)N1 (configuration not stated)	i	-40	i	i	i
COc1ccc(NC(=O)Nc2cccc([N+](=O)[O-])c2)cc1Cl	i	-57	i	i	i
Cc1ccc2c(=O)cc(C(=O)Nc3nnc(C)s3)oc2c1	i	i	i	i	i
CCOC(=O)Cn1c(=N)n(CCOc2ccc3ccccc3c2)c2ccccc21	i	i	32.3	i	i
CCOC(=O)CC1=C(C#N)C(c2cccnc2)C(C(=O)OCC)=C(N)O1 (configuration not stated)	i	i	i	i	i
COCc1ccc(CN2CCC(CO)(CC3CCCCO3)CC2)o1 (configuration not stated)	i	-40	i	i	i
CN(C)CCCN(Cc1ccccc1)C(=S)Nc1ccc(SC(F)F)cc1	i	i	32	i	i
Cn1c(C(=O)NCc2ccccc2F)cc2cc(S(=O)(=O)N3CCCCC3)ccc21	i	i	i	i	i
CCOC(=O)c1sc(Nc2nc3ccc(OC)cc3s2)cc1C	i	-36	i	i	i
CC(=O)c1ccc(OC(C)C)c(CN2CCCCC2)c1	i	i	i	i	i
CCOC(=O)c1c(C)[nH]c(C(=O)COC(=O)CN2C(=O)C3CCCCC3C2=O)c1C (configuration not stated)	i	i	i	31.3	i
O=C(N/N=C/c1sc(=O)n(Cc2ccc(Br)cc2)c1Cl)c1ccco1	i	-49	i	i	i
COc1ccc(NC(=O)COc2cccc(C(F)(F)F)c2)cn1	i	i	i	i	i
COc1ccc(C(C(=O)NC2CCCCC2)N(Cc2cccnc2)C(=O)c2snc(C(N)=O)c2N)cc1 (configuration not stated)	i	-33.7	i	i	i
COCCCNC(=O)c1ccc2nc(CCc3ccccc3)oc2c1	i	i	i	i	i
SMILES	D1 potentiator	D1 antag	D1 agonist	TRHR PAM	TRHR ag
COc1ccc(Cc2nc3ccc(C(=O)N(C)CCCN4CCOCC4)cc3o2)cc1	i	-49	i	i	i
COc1cccc(C(=O)NCC(=O)OCc2cc(=O)n3nc(C)sc3n2)c1	i	i	i	i	i
COc1ccccc1-c1ccc(/C=C2/C=C(C)OC2=O)o1	i	i	i	i	i
COc1ccc(CCn2cc3c(c2-c2ccccc2Br)c(=O)n(C)c(=O)n3C)cc1OC	i	i	i	i	i
Cc1ccccc1CN1[C@@H](CC2CCCCC2)COCCS1(=O)=O	i	i	i	i	i
Cc1ccc2nc(/C(C#N)=C/c3ccc(-c4ccc(F)cc4F)o3)[nH]c2c1	i	i	219	i	52
O=C(N/C(=C/c1cccnc1)C(=O)N1CCCCCC1)c1cccc(Br)c1	i	-39.0	i	i	i
CCOC(=O)CC1C(=O)NCCN1c1nc2c(C)cccn2c(=O)c1/C=C1\SC(=S)N(CC(C)C)C1=O (configuration not stated)	i	i	111.1	i	i
Cc1cc2c3c([nH]c2cc1S(=O)(=O)N1CCC2(CC1)OCCO2)CCCC3=O	i	i	i	i	i
Cc1cc(Br)ccc1NC(=O)C(NS(=O)(=O)c1cccs1)c1ccccc1 (configuration not stated)	i	i	i	i	i
COc1ccc(NC(=O)COCc2cc(-c3ccc4c(c3)OCO4)on2)cc1	i	i	i	i	i
COc1cccc(C(=O)N(C)CC2CCN(CCc3cccc(C(F)(F)F)c3)CC2)c1	i	-32	i	i	i
COc1cccc(NC(=O)c2ccc(CN3CCN(c4ccccc4)CC3)cc2)c1	i	i	i	i	i
O=C(COc1ccccc1-c1nnc(-c2ccccc2)o1)Nc1ccc(Br)cc1F	i	i	i	i	i
C/C(=N\NC(=O)c1nnn(-c2nonc2N)c1CN(C)c1ccccc1)c1cccc(O)c1	i	-39.1	i	i	i
CCCN(CC1CC1)C(=O)COC(=O)c1ccc(CNS(=O)(=O)c2ccc(F)c(Cl)c2)cc1	i	i	i	i	i
FC(F)C(F)(F)Oc1cccc(-c2n[nH]c(=S)n2Cc2ccccc2)c1	i	-39.5	i	i	i
O=C(CN1C(=O)CCSc2ccc(S(=O)(=O)N3CCCC3)cc21)Nc1cccc(Cl)c1	i	i	i	i	i
CC(OC(=O)Cc1ccccc1[N+](=O)[O-])C(=O)Nc1ccc(Cl)cn1 (configuration not stated)	i	i	i	i	i
CCOc1ccccc1CNC(=O)c1cc(-c2ccc(C)c(C)c2)nc2ccccc12	i	i	i	i	i
CN1CCc2c(sc(NC(=O)CSc3ccc(F)cc3)c2-c2nc3ccccc3s2)C1	i	i	398.8	i	102.3
CC(C)(C)c1ccc(OCCCN2CCCC2)cc1	i	i	i	38.2	i
CCOc1ccc(CC(=O)Nc2c(C(=O)c3ccccc3)oc3ccc(Cl)cc23)cc1OCC	i	i	i	i	i
CC(=O)c1ccc(Nc2nc(N3CCOCC3)nc(N3CCOCC3)n2)cc1	i	i	i	39.6	i
O=C1c2cccc3c(N4CCCCC4)ccc(c23)C(=O)N1c1ccccc1O	i	i	204	i	96
COc1ccc(C(=O)N2CC(=O)Nc3ccc(C)cc3C2c2ccccc2)c(OC)c1 (configuration not stated)	i	-45	i	i	i
CCOc1ccc(C(=O)N(Cc2nc(-c3cccc(C)c3)no2)C(C)C)cc1	i	i	47	i	i
